Compound activity: PubChem, National Center for Advancing Translational Sciences (NCATS)
Pf growth 96h – P. falciparum growth inhibition at 96 hours. P. falciparum luciferase reporter growth, 96 h. Potency, µM (titrated, usually from 28.7 µM), without a hit: at the highest dose activity change, negative = inhibition, most hits filed as inhibitors. actives 6.9% (n = 320,000); also: potency is read from the fitted curve at half-maximal effect; % is scaled to controls: 0 for no effect and ±100 for the full control effect
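Luminescence readout: decreased luciferase signal marks inhibited growth of reporter-expressing P. falciparum in infected red cells (2% hematocrit, 0.05% parasitemia final), exposed to compound two generations (96 h, 37 C, 5% CO2).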
Shiga toxin inh – Shiga toxin inhibition; Vero cells, Shiga toxin protein synthesis inhibition reporter; actives 9.2% (n = 290,000); AID 2315; inhibition, % at 38.7 µM; in the data active = inhibition mostly above about 28%, no sharp cut-off; inactive = mostly below about 43%; also: 0% is about no effect
NS1 inh – inhibitors of influenza NS1 protein function. Potency, µM (doses to about 46.1 µM), for the others: top-dose activity, positive = more growth. actives 0.4% (n = 270,000). AID 2326; calls by dose curve; also: potency is read from the fitted curve at half-maximal effect; actives are rising curves; nearly all actives have a fitted effect of over 50% in size
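In this qHTS, NS1 from influenza A is expressed in budding yeast, where it slows growth. Cells are switched from glucose to 2% galactose medium (pH 6.0, -URA), treated with compound, and growth recovery is read at OD600.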
CHX counter – affects cycloheximide protein synthesis inhibition readout, counter-screen. max response, %. actives 12% (n = 300,000). cell reporter, cycloheximide protein synthesis inhibition counterscreen; in the data active = max response mostly above about 13%, no sharp cut-off; inactive = mostly below about 14%; also: read at 38.3 µM for the half of the compounds with a filed dose; 0% is about no effect
FBPA Giardia inh – inhibitors of Giardia lamblia fructose-1,6-bisphosphate aldolase. A8B2U2. purified Giardia FBPA. Potency, µM (highest dose often 59.6 µM), for the others: at the top dose activity, negative = inhibition, actives largely listed as inhibitors. actives 0.71% (n = 290,000); also: potency is read from the fitted curve at half-maximal effect; % is scaled to controls: 0 for no effect and ±100 for the full control effect; nearly all actives have a fitted effect of over 55% in size
Target sequence (A8B2U2 whole entry, looked up): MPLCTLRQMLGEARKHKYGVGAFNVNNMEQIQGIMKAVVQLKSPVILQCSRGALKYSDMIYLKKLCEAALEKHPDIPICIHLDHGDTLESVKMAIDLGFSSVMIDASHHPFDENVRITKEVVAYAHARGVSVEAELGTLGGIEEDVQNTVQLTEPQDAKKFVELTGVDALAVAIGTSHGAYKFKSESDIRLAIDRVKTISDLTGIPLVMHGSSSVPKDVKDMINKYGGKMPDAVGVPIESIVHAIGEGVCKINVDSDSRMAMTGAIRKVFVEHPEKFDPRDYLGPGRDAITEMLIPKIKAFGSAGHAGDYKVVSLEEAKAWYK
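Giardia FBPA (40 nM reagent) was preincubated 10 min at RT with compound (up to 57.5 uM final), then substrate plus GAPDH/TPI/NAD/arsenate coupling system with diaphorase/resazurin was added; resorufin fluorescence (525/598 nm) was read after 20 min.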
Pf growth 48h – inhibits P. falciparum growth in the first generation, 48 h; P. falciparum luciferase growth in erythrocytes, 48 h; Potency, µM (top dose mostly 28.7 µM), inactives show at the highest dose activity change, negative = inhibition, hits mostly inhibitors; actives 5.9% (n = 310,000); AID 504832; also: potency is read from the fitted curve at half-maximal effect; % is scaled to controls: 0 for no effect and ±100 for the full control effect
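Firefly luciferase activity from engineered P. falciparum reports growth; inhibitors lower the luminescent signal. Cultures contained 2% hematocrit erythrocytes at 0.1% final parasitemia.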
Active calls of the source: *; i = inactive; ? = inconclusive; . = no result shown; [ ] = another dose, or the depositor's remark. Compounds with a hit are over-represented: about 21% of the library has one in this group of screens. Unless noted, calls follow the shape of the dose curve; as a rule, active = well fitted curve in the direction sought with a large enough effect; inconclusive = small, poorly fitted or top-dose-only effect, or another doubt; inactive = no such curve, though single readings can be large; an effect the other way counts as inactive or inconclusive.

SMILES | Pf growth 96h | Shiga toxin inh | NS1 inh | CHX counter | FBPA Giardia inh | Pf growth 48h
COc1ccc2cc(C(=O)OC(C)C)sc(=O)c2c1OC | 33% | 30* | -9% | 14* | 0% | -18%
Cc1nc(NC(=O)c2ccccc2)sc1-c1csc(Nc2cccc(Cl)c2)n1 | 2.6µM* | 56 | 14% | 19 | -13% | 9.3µM*
Cc1cc(C)cc(NS(=O)(=O)c2ccc3c(c2)C(C)(C)C(=O)N3C)c1 | ? | -3 | 8% | -2 | -9% | -24%
CNC(=O)C1CCN(S(=O)(=O)c2c(C)noc2/C=C/c2cccc(OC)c2)CC1 | 35% | 4 | 11% | 10 | -6% | ?
N#Cc1ccc(CN2CC3(CCN(C(=O)c4cnccn4)CC3)C2)cc1 | . | . | . | . | 6% | .
Cc1cc(C)n(-c2ccnc3cc(Cl)ccc23)n1 | 6% | -2 | -2% | 18* | -10% | 21%
CC(C)N1CSC(=S)N(Cc2ccccc2)C1 | 4% | 29 | . | 16 | ? | 10%
CN(c1ccc(C(=O)NC2CC2)cc1)S(=O)(=O)c1ccccc1 | . | -9 | -3% | 11 | -4% | 4.7µM*
O=C1N=C(N2CCOCC2)S/C1=C\c1cccs1 | 1% | 39* | -5% | 22* | 5% | ?
COc1ccc2nc(-c3ccccc3)cc(C(=O)OCC(=O)N3CC(C)OC(C)C3)c2c1 (stereo unspecified) | ? | . | . | . | . | 12µM*
O=C(NC1CC1)C1=C[C@@H](C2CCCCC2)C[C@@H](OCc2ccc(CO)cc2)O1 | ? | -7 | 2% | 1 | 4% | ?
O=C(CSc1ccc(Cl)cc1)Nc1ccc(N2CCN(c3ccccc3)CC2)c(F)c1 | 35% | -10 | -16% | -2 | 2% | 41%
O=C1Nc2ccccc2/C1=C\C(=O)c1ccccc1 | 4% | 21 | -99% | 12 | 11% | 10%
Cc1ccc(Cn2nnnc2CN2CCC(n3nnc4cc(C)ccc43)CC2)cc1 | 13µM* | 26 | -30% | -3 | 3% | ?
Cc1cc(C)nc(SCC(=O)N/N=C/c2cccn2-c2ccc(O)cc2)n1 | . | 7 | -1% | -4 | 0% | ?
CC1=C(C(=O)Nc2ccc([N+](=O)[O-])cc2)C(c2cccc(C(F)(F)F)c2)NC(=S)N1c1ccccc1 (stereo unspecified) | . | -14 | 27% | 1 | -9% | 13µM*
CC(/C=N/NC(=O)c1cccc(F)c1)=C\c1ccccc1 | -3% | 104* | -3% | 51* | -3% | ?
Cc1ccccc1C(=O)NC(=S)Nc1ccccc1C(=O)O | 10µM* | 15 | 0% | 10 | -5% | 23%
Cc1noc(C)c1CSCC(=O)Nc1nc2ccc(S(C)(=O)=O)cc2s1 | ? | . | . | . | . | -30%
CCOc1ccc(-c2c(=O)n(OCc3ccccn3)c3ccccc3[n+]2[O-])cc1 | ? | 50* | -4% | 17 | -14% | ?
O=C(c1cc(C2CC2)nn1-c1ccccc1)N1CCN(S(=O)(=O)c2cccc(F)c2)CC1 | ? | . | . | . | . | 8.3µM*
Cc1c2c(=O)n(-c3nc4ccccc4s3)nc-2cc(O)n1Cc1ccccc1 | 2.9µM* | 22 | 15% | 11 | -6% | 2.9µM*
COc1ccc(-n2c(/C=C/c3ccc(O)c(OC)c3)nc3ccccc3c2=O)cc1 | 2% | -1 | 6% | 7 | 3% | ?
Cc1cc(C(=O)N2CCN(c3ccc([N+](=O)[O-])cc3)CC2)n[nH]1 | -5% | 7 | 8% | 4 | -3% | -8%
CC(NCc1cccnc1)c1ccccc1 (stereo unspecified) | ? | -6 | 8% | -1 | 6% | 14%
SMILES | Pf growth 96h | Shiga toxin inh | NS1 inh | CHX counter | FBPA Giardia inh | Pf growth 48h
O=C1C(=O)N(Cc2cccnc2)C(c2cccc([N+](=O)[O-])c2)/C1=C(/O)c1ccc2c(c1)OCO2 (stereo unspecified) | -12% | -34 | 11% | 2 | . | -15%
C=C[C@@H]1CN2CC[C@H]1CC2[C@H](O)c1ccnc2ccccc12 (stereo partly specified) | . | . | -4% | . | . | .
COc1ccccc1N1CCN(C2CCCN(C(=O)CCc3ccccn3)C2)CC1 (stereo unspecified) | -22% | -12 | 11% | 5 | . | -10%
C/C(=N\Nc1nc(-c2ccccc2)cs1)c1cccs1 | -15% | 118* | 12% | 75* | -3% | 55%
Cn1c(=O)n(CCc2ccccc2)c(=O)c2c1nc1n2CCN1Cc1ccco1 | 5.2µM* | 55 | -73% | 24 | -5% | 8.3µM*
COc1ccc(NC(=O)CSc2nc(SC)ns2)cc1 | 2% | 89* | -3% | 19* | . | 118%
COc1ccc(C(=O)NCCN2C(=O)S/C(=C\c3cccnc3)C2=O)cc1[N+](=O)[O-] | ? | 43* | -7% | 25* | -10% | ?
COc1ccc(N2CCN(C(=O)CCCC3=NS(=O)(=O)c4ccccc4N3)CC2)cc1 | ? | 24 | -1% | 1 | 0% | ?
Nc1nc(Cl)cc(NCCO)n1 | . | . | -4% | . | . | .
Cc1ccccc1CCNC(=O)c1cc(C2CC2)nc2c1cnn2C(C)C | 13µM* | . | . | . | . | 12µM*
C[C@]12C=CC(=O)C=C1CC[C@@H]1C2C(O)C[C@@]2(C)C1CC[C@]2(O)C(=O)COC(=O)CCC(=O)NC(CC(=O)O)C(=O)O (stereo partly specified) | -10% | 4 | 3% | -2 | -3% | -7%
Cc1cccc(-n2nnc3c(=O)n(Cc4ccccn4)cnc32)c1 | 62% | 9 | . | 13 | 13% | 18%
Cc1cc(=O)[nH]c(SCC(=O)/C=C2\N(C)c3ccccc3C2(C)C)n1 | ? | 7 | -6% | -1 | -1% | -37%
COc1ccc(C(=O)N2CCc3cc(OC)c(OC)cc3C2c2ccc(OC)c(OC)c2)cc1OC (stereo unspecified) | 6.6µM* | -2 | -4% | 8 | 2% | 13µM*
O=C(NN=C1CCN(Cc2ccccc2)CC1)c1ccccc1O | 0% | 35* | . | 22* | -11% | 12%
Cc1ccc(C(=O)COC(=O)c2cn3ccccc3n2)cc1 | 48% | i | 1% | 42* | 0% | 75%
Oc1ccc2ccccc2c1CN1CCN(c2ccccc2F)CC1 | 31% | -8 | -16% | -3 | -12% | ?
CO/N=C(\C)CCN1CCc2nc(-c3ccccc3)c(-c3ccccc3)cc2C1 | . | . | . | . | 0%[12.9 µM] | .
O=C1C(=O)N(CCN2CCOCC2)C(c2ccncc2)/C1=C(/O)c1ccc2c(c1)OCO2 (stereo unspecified) | 8.3µM* | 22 | -3% | -2 | -1% | 5%
Cc1[nH]c2ccc(F)cc2c1CCN(Cc1cccnc1)C(=S)Nc1cccc(F)c1 | ? | -5 | . | -3 | -13% | 13µM*
